This assay addresses MPZL1. Description: pooled miR-30 sensor sort-seq; sequence = guide strand. The following applies: shRNA.
TTTTCTATGTTGATTGATGCAT yielded a sensor-assay potency score (higher = more potent) of -0.358. To ATATTTTCTATGTTGATTGATG belongs -0.933; to TATTTATACATATCCTTTGTAC, -0.807. To TAACTGTGCATATATGACTGGG belongs -0.763; to TTTTTCTACGACATAGAGCCTA, -0.173; to TTGACATCACAGATATAGGTGC, 0.0652. In turn, TATTCTCTTAATTCTTTCGGAT yielded a sensor-assay potency score (higher = more potent) of -0.74. The result for TTTGACATCACAGATATAGGTG reads 0.376; that for TACACCACAGACTCTGACTTGT, 0.413; that for TTTCTATGTTGATTGATGCATC, -0.949.

For the sequence TTTTCTACGACATAGAGCCTAA, the sensor-assay potency score (higher = more potent) was -0.79. To TTGTGTACCATTTGCCACGAAG belongs -1.44.
Further: reference of the scale not given here.
